Test results from PubChem BioAssay AID1159580 (chemical genetic matrix, 2015).
Several values for one entry are separate records, joined by “and”; a condition that tells them apart may be missing. Equal entries are not always repeated. Among all 5,500 compounds or so, about 2,000 (36%) were called active. Another 18% or so got no clear call; they are omitted. Rule as the data show it: active = normalized growth mostly below about 0.91 (no sharp cut-off); inconclusive = no clear call, values can overlap the other calls; inactive = mostly above about 0.92. Some of the results follow.

Assay: chemical genetic growth profiling, strain panel (AID 1159580);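 also: tested at 20 µM; growth read once vehicle control cultures reached saturation at 30 °C; 1 = growth at the plate median or of vehicle wells; lower values mean less growth of the strain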
Settings: S. cerevisiae deletion strains, growth OD

Measured: normalized growth

COC(=O)C[C@H]1C(C)(C)[C@@H](O)[C@@H]2CC3=C4C=C(OC)O[C@@H](c5ccoc5)[C@]4(C)CCC3[C@@]1(C)C2=O (some centres not stated)
inactive: locus YAL021C, strain ccr4, hits give low values 0.996 | locus YAL026C, strain drs2, hits give low values 0.99 | locus YAL030W, strain snc1, hits give low values 1 | locus YBL061C, strain skt5, hits give low values 1.01 | locus YBR009C, strain hhf1, hits give low values 1.01 | locus YBR021W, strain FUR4, hits give low values 1.01 | locus YBR023C, strain chs3, hits give low values 0.997 | locus YBR171W, strain sec66, hits give low values 0.999 | locus YBR229C, strain ROT2, hits give low values 1 | locus YBR231C, strain swc5, hits give low values 1 | locus YBR279W, strain paf1, hits give low values 0.999 | locus YCL011C, strain gbp2, hits give low values 1.01 | locus YCL016C, strain dcc1, hits give low values 0.999 | locus YCL029C, strain bik1, hits give low values 0.978 | locus YCL061C, strain MRC1, hits give low values 1.01 | locus YCL069W, strain vba3, hits give low values 0.983 | locus YCR088W, strain abp1, hits give low values 0.99 | locus YDL005C, strain med2, hits give low values 0.989 | locus YDL035C, strain GPR1, hits give low values 1.01 | locus YDL040C, strain nat1, hits give low values 0.998 | locus YDL074C, strain BRE1, hits give low values 1.02 | locus YDL101C, strain DUN1, hits give low values 1 | locus YDL134C, strain PPH21, hits give low values 1.01 | locus YDL185W, strain tfp1, hits give low values 0.982 | locus YDL192W, strain arf1, hits give low values 0.991 | locus YDR001C, strain nth1, hits give low values 0.992 | locus YDR069C, strain doa4, hits give low values 0.998 | locus YDR101C, strain arx1, hits give low values 1 | locus YDR137W, strain rgp1, hits give low values 1.01 | locus YDR159W, strain sac3, hits give low values 0.998 | locus YDR162C, strain NBP2, hits give low values 0.987 | locus YDR195W, strain ref2 0.962 | locus YDR297W, strain sur2, hits give low values 0.994 | locus YDR318W, strain mcm21, hits give low values 0.995 | locus YDR334W, strain swr1, hits give low values 0.978 | locus YDR335W, strain msn5, hits give low values 0.994 | locus YDR388W, hits give low values 0.985 | locus YDR392W, strain spt3, hits give low values 0.992 | locus YDR502C, strain sam2, hits give low values 0.982 | locus YEL003W, strain gim4, hits give low values 0.994 | locus YEL037C, strain rad23, hits give low values 0.988 | locus YEL061C, strain CIN8 (second series), hits give low values 0.982 | locus YEL061C, strain CIN8, hits give low values 1 | locus YER015W, strain faa2, hits give low values 1 | locus YER016W, strain bim1, hits give low values 1.01 | locus YER110C, hits give low values 0.979 | locus YER111C, strain swi4, hits give low values 1 | locus YER155C, strain BEM2 (second series), hits give low values 1.02 | locus YER155C, strain BEM2, hits give low values 1 | locus YER167W, strain BCK2, hits give low values 1.02 | locus YFR010W, strain ubp6, hits give low values 0.982 | locus YGL078C, strain dbp3, hits give low values 0.984 | locus YGL086W, strain mad1, hits give low values 0.991 | locus YGL167C, strain pmr1, hits give low values 1.01 | locus YGL173C, strain kem1, hits give low values 1 | locus YGL227W, strain vid30, hits give low values 0.983 | locus YGL240W, strain doc1, hits give low values 1.02 | locus YGL248W, strain PDE1, hits give low values 0.999 | locus YGL253W, strain hxk2, hits give low values 0.993 | locus YGR078C, strain PAC10, hits give low values 1 | locus YGR135W, strain pre9, hits give low values 0.976 | locus YGR252W, strain gcn5, hits give low values 0.994 | locus YHR013C, strain ard1, hits give low values 1.01 | locus YHR027C, strain rpn1, hits give low values 0.994 | locus YHR030C, strain SLT2, hits give low values 0.96 | locus YHR079C, strain IRE1 (second series), hits give low values 0.992 | locus YHR079C, strain IRE1, hits give low values 0.968 | locus YHR094C, strain hxt1, hits give low values 0.987 | locus YHR129C, strain ARP1, hits give low values 1 | locus YHR142W, strain chs7, hits give low values 0.977 | locus YHR200W, strain rpn10, hits give low values 0.988 | locus YIL066C, strain RNR3, hits give low values 1.02 | locus YIL073C, strain SPO22, hits give low values 0.981 | locus YIL125W, strain kgd1, hits give low values 0.991 | locus YIR030C, strain dcg1, hits give low values 0.992 | locus YJL092W, strain hpr5, hits give low values 0.993 | locus YJL095W, strain BCK1 (second series), hits give low values 1 | locus YJL095W, strain BCK1, hits give low values 0.996 and 0.97 | locus YJL115W, strain asf1, hits give low values 0.985 | locus YJL129C, strain trk1, hits give low values 0.97 | locus YJL134W, strain LCB3, hits give low values 1.01 | locus YJL154C, strain vps35, hits give low values 0.978 | locus YJL164C, strain tpk1, hits give low values 0.997 | locus YJL166W, strain qcr8, hits give low values 0.995 | locus YJL168C, strain set2, hits give low values 0.983 | locus YJL187C, strain SWE1 (second series), hits give low values 1.01 | locus YJR043C, strain POL32, hits give low values 1.04 | locus YJR066W, strain TOR1, hits give low values 0.92 | locus YKL009W, strain mrt4, hits give low values 0.986 | locus YKL068W, hits give low values 0.996 | locus YKL085W, strain MDH1 (second series), hits give low values 0.975 | locus YKL085W, strain MDH1, hits give low values 0.975 | locus YKL160W, strain elf1, hits give low values 1.01 | locus YKL190W, strain CNB1, hits give low values 1 | locus YKR001C, strain vps1, hits give low values 0.992 | locus YKR026C, strain gcn3, hits give low values 0.972 | locus YKR091W, strain srl3, hits give low values 1 | locus YLL001W, strain dnm1, hits give low values 1 | locus YLL026W, hits give low values 1.01 | locus YLL041C, strain sdh2, hits give low values 1.02 | locus YLR027C, strain aat2, hits give low values 1 | locus YLR039C, strain RIC1, hits give low values 0.935 | locus YLR058C, strain SHM2, hits give low values 1.01 | locus YLR102C, strain apc9, hits give low values 0.987 | locus YLR113W, strain HOG1, hits give low values 0.998 | locus YLR221C, strain rsa3, hits give low values 0.998 | locus YLR258W, strain gsy2, hits give low values 0.993 | locus YLR262C, strain YPT6 (second series), hits give low values 0.959 | locus YLR262C, strain YPT6, hits give low values 0.857 | locus YLR268W, strain sec22, hits give low values 0.997 | locus YLR320W, strain mms22, hits give low values 1 | locus YLR342W, strain FKS1 (second series), hits give low values 1.02 | locus YLR342W, strain FKS1, hits give low values 0.999 | locus YLR357W, strain rsc2, hits give low values 1.01 | locus YLR370C, strain arc18, hits give low values 0.993 | locus YLR371W, strain rom2, hits give low values 0.983 | locus YLR384C, strain iki3, hits give low values 1 | locus YLR418C, strain cdc73, hits give low values 0.962 | locus YML016C, strain PPZ1, hits give low values 1.01 | locus YML032C, strain rad52, hits give low values 1 | locus YML120C, strain ndi1, hits give low values 0.998 | locus YML124C, strain tub3, hits give low values 0.992 | locus YMR058W, strain fet3, hits give low values 1 | locus YMR078C, strain ctf18, hits give low values 0.987 | locus YMR125W, strain sto1, hits give low values 0.993 | locus YMR129W, hits give low values 0.997 | locus YMR205C, strain PFK2, hits give low values 1.02 | locus YMR223W, strain ubp8, hits give low values 0.976 | locus YMR231W, strain pep5, hits give low values 0.997 | locus YMR307W, strain GAS1, hits give low values 1 | locus YNL067W, strain RPL9B, hits give low values 0.997 | locus YNL071W, strain lat1, hits give low values 0.978 | locus YNL183C, strain NPR1, hits give low values 0.938 | locus YNL209W, strain ssb2, hits give low values 0.985 | locus YNL233W, strain BNI4, hits give low values 1.01 | locus YNL248C, strain rpa49, hits give low values 0.97 | locus YNL250W, strain rad50, hits give low values 0.981 | locus YNL271C, strain bni1, hits give low values 0.985 | locus YNL298W, strain CLA4, hits give low values 0.984 | locus YNL307C, strain MCK1, hits give low values 0.98 | locus YNL322C, strain KRE1 (second series), hits give low values 1.01 | locus YNR049C, strain mso1, hits give low values 1 | locus YNR052C, strain pop2, hits give low values 0.979 | locus YOL006C, strain TOP1, hits give low values 1.03 | locus YOL012C, strain htz1 1.17 | locus YOL147C, strain pex11, hits give low values 0.986 | locus YOR001W, strain rrp6, hits give low values 0.989 | locus YOR061W, strain CKA2, hits give low values 1 | locus YOR069W, strain VPS5, hits give low values 1 | locus YOR070C, strain gyp1, hits give low values 0.987 | locus YOR080W, strain dia2, hits give low values 0.992 | locus YOR083W, strain WHI5, hits give low values 1.01 | locus YOR106W, strain vam3, hits give low values 0.98 | locus YOR136W, strain idh2, hits give low values 0.991 | locus YOR144C, strain elg1, hits give low values 0.992 | locus YOR184W, strain ser1, hits give low values 0.994 | locus YOR231W, strain MKK1, hits give low values 0.98 | locus YOR265W, strain rbl2, hits give low values 0.993 | locus YOR270C, strain vph1, hits give low values 0.86 | locus YOR290C, strain snf2, hits give low values 1.03 | locus YOR316C, strain cot1, hits give low values 0.981 | locus YPL051W, strain arl3, hits give low values 1.02 | locus YPL055C, strain LGE1, hits give low values 1.03 | locus YPL078C, strain atp4, hits give low values 0.985 | locus YPL106C, strain sse1, hits give low values 1.02 | locus YPL240C, strain hsp82, hits give low values 0.991 | locus YPL256C, strain CLN2, hits give low values 0.955 | locus YPR119W, strain clb2, hits give low values 0.982 | locus YPR141C, strain kar3, hits give low values 0.98 | locus YPR163C, strain tif3, hits give low values 0.981 | locus YPR167C, strain met16, hits give low values 0.983 | strain wtn01, hits give low values 1
